In PubChem BioAssay AID1347418 (Sanford-Burnham Center for Chemical Genomics, 2020):
Screen size: about 1,300 compounds; about 750 (58%) were called active. Some of the results follow.

Each compound was assayed against Sulfhydryl oxidase 1 (Homo sapiens) (UniProt O00391) (assay: QSOX1 enzyme inhibitors, primary screen, biochemical, ROS-Glo H2O2 luminescence, HTS (AID 1347418)). Settings: recombinant QSOX1, ROS-Glo H2O2 luminescence; at 12.5 µM; active compounds read high; active = any value above zero.
Chain of Sulfhydryl oxidase 1 (Homo sapiens) (O00391 whole entry, looked up): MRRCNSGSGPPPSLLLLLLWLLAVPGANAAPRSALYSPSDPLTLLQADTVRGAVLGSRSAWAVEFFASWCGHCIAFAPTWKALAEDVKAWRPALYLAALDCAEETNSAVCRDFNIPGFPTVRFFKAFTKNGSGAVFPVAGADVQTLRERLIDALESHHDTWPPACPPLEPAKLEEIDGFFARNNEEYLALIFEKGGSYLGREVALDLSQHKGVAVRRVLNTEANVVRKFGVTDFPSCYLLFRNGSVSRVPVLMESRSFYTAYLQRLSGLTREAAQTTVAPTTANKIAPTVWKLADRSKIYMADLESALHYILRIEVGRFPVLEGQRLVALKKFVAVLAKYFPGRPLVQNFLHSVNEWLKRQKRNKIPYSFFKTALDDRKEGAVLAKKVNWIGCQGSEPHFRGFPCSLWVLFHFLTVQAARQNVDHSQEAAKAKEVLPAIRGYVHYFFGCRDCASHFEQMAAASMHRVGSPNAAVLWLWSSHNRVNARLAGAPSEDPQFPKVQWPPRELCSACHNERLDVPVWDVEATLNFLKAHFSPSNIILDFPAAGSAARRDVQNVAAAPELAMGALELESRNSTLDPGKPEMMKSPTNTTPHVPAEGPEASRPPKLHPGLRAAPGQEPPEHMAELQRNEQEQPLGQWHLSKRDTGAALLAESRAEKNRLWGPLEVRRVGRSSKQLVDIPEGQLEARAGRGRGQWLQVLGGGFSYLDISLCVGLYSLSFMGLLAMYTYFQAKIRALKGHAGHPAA

inhibition, inactive:
NC(=O)c1ncn([C@@H]2O[C@H](CO)[C@@H](O)[C@H]2O)c1O -0.4%
CCCCNc1ccc(C(=O)OCCN(C)C)cc1 -1.8%
Clc1ccc(Cn2c(CN3CCCC3)nc3ccccc32)cc1 -0.7%
C=C/C(C)=C/[C@@]1(C)SC(=O)C(C)=C1O -4.2%
CC(C)NC[C@H](O)COc1cccc2[nH]ccc12 -0.8%
Nc1c2c(nc3ccccc13)CCCC2 -3.1%
CC(C)(C(=O)O)c1ccc(C(O)CCCN2CCC(C(O)(c3ccccc3)c3ccccc3)CC2)cc1 (centres undefined) -1.3%
Cn1c(=O)c2[nH]c(-c3ccccc3)nc2n(C)c1=O -2.7%
Cn1cc(C2=C(c3ccc(Cl)cc3Cl)C(=O)NC2=O)c2ccccc21 -1.7%
CN(C)c1nc(N(C)C)nc(N(C)C)n1 -0.9%
NC(=Nc1ccccc1)NC(=O)c1nc(Cl)c(N)nc1N -0.3%
NC1CONC1=O (centres undefined) -3.5%
Nc1ncnc2c1c(-c1ccc(Oc3ccccc3)cc1)cn2C1CCCC1 -2.9%
O=C(O)CCC(C(=O)O)N1C(=O)c2ccccc2C1=O (centres undefined) -1%
CCCCCCCCCCCCCCSCC(=O)O -7.6%
NC/C=C/C(=O)O -2.4%
CCN1C(=O)C=CC1=O -3.8%
O=C(O)[C@@H]1C[C@H](C(=O)O)N1 -6.9%
CC(C)(C)C(=O)Oc1ccc(S(=O)(=O)Nc2ccccc2C(=O)NCC(=O)O)cc1 -1%
NCCCCCCCCCCN 0%
CNc1ncnc2c1ncn2[C@H]1C[C@H](OP(=O)(O)O)[C@@H](COP(=O)(O)O)O1 -3.3%
CNCCNS(=O)(=O)c1cccc2cnccc12 -3%
CC(C)(C)c1ccc(C(=O)CCCN2CCC(OC(c3ccccc3)c3ccccc3)CC2)cc1 -3.2%
O=C(c1ccccc1)c1ccc2n1CCC2C(=O)O (centres undefined) -5%
COc1ccc2c(c1)CCC1C2CC[C@@]2(C)C1CC[C@@H]2NCCCCCCN1C(=O)CCC1=O (some centres undefined) -2.7%
CN(C(=O)CCCOc1ccc2[nH]c(=O)ccc2c1)C1CCCCC1 -1.6%
CCN(CC)CC#CCOC(=O)C(O)(c1ccccc1)C1CCCCC1 (centres undefined) -2.5%
O=C(c1ccc(OCCCc2cnc[nH]2)cc1)C1CC1 -3.2%
CC12C(=O)OC(=O)C1(C)C1CCC2O1 (centres undefined) -4%
CN1C(C(=O)Nc2ccccn2)=C(O)c2ccccc2S1(=O)=O -4.7%
C[C@]12C=CC(=O)C=C1CC[C@H]1[C@@H]3C[C@@H](O)[C@](O)(C(=O)CO)[C@@]3(C)C[C@H](O)[C@@]12F -107%
O=C(O)C1=CCNCC1 -1.6%
Cc1cccc(C(=O)NCN2CCN(c3ccccc3C#N)CC2)c1 -1.8%
COc1ccc(C(=O)NCc2cccnc2)cc1C(=O)NCc1cccnc1 -2.9%
Nc1nc2c(ncn2[C@@H]2O[C@H](CO)[C@@H](O)[C@@H]2O)c(=O)[nH]1 -3.6%
CCNc1nc2c(ncn2[C@H]2C[C@H](O)[C@@H](CO)O2)c(=O)[nH]1 -0.7%
CC(=O)[C@@]1(O)CC[C@H]2[C@@H]3CCC4=CC(=O)CC[C@]4(C)[C@H]3CC[C@@]21C -1%
COc1ccc2c(c1)c(CC(=O)O)c(C)n2C(=O)c1ccccc1 -3.5%
CN(C)CC/C=C1\c2ccccc2COc2ccccc21 -3.1%

inhibition, active:
COc1ccc2[nH]cc(CCNC(C)=O)c2c1 5.6%
CCOC(=O)C1=C[C@]2(CC)CCCN3CCc4c(n1c1ccccc41)[C@@H]32 0.9%
COc1cc2nc(N3CCN(C(=O)C4CCCO4)CC3)nc(N)c2cc1OC (centres undefined) 0.3%
Brc1ccc([C@H]2CN3CCSC3=N2)cc1 6.2%
CN1CCN(C2=Nc3ccccc3Oc3ccc(Cl)cc32)CC1 1.9%
CC(N)C1CCC(C(=O)Nc2ccncc2)CC1 (centres undefined) 4.4%
O=C1NC(c2cccc([N+](=O)[O-])c2)=CCN1c1ccccc1O 3.1%
O=C1O/C(=C/Br)CCC1c1cccc2ccccc12 (centres undefined) 2.5%
NCCCCCC(=O)O 5%
N#CC(C#N)=C(N)/C(C#N)=C/c1ccc(O)cc1 11.6%
CC(C)COCC(CN(Cc1ccccc1)c1ccccc1)N1CCCC1 (centres undefined) 9.6%
N[C@@H](Cc1cnc[nH]1)C(=O)O 1.5%
CN=C(NC#N)NCCSCc1nc[nH]c1C 3.1%
C[C@](N)(Cc1ccc(O)c(O)c1)C(=O)O 8.7%
NC(=O)CC[C@H](N)C(=O)O 2.8%
COc1cc2c(cc1O)CC[C@@H]1[C@@H]2CC[C@]2(C)[C@@H](O)CC[C@@H]12 36%
Nn1nnc2ccccc21 0.7%
COC(=O)[C@H](NC(=O)c1cc(-c2ccccc2)nc2ccccc12)c1ccccc1 4.9%
CC1=C(/C=C/C(C)=C/C=C/C(C)=C/C(=O)Nc2ccc(O)cc2)C(C)(C)CCC1 1.8%
COc1cc(/C=C(\C#N)C(=O)Nc2nnc(C(F)(F)F)s2)ccc1OCc1ccc(C(F)(F)F)cc1C(F)(F)F 0.8%
CCCNC(=O)NS(=O)(=O)c1ccc(Cl)cc1 0.2%
NCC(O)(CS(=O)(=O)O)c1ccc(Cl)cc1 (centres undefined) 7.3%
Cc1nc(N=Nc2ccc(C(=O)O)cc2)c(COP(=O)(O)O)c(C=O)c1O 0.9%
Cc1cccc(/C=C/c2ccccc2)n1 13.7%
CC1=C(CC(=O)O)c2cc(F)ccc2/C1=C\c1ccc(S(C)(=O)=O)cc1 3.1%
CCn1cc(C(=O)O)c(=O)c2cc3c(cc21)OCO3 2.6%
CCCN(CC1CC1)c1nc(C)nc(Nc2c(Cl)cc(Cl)cc2Cl)c1Cl 0.1%
NC(=O)c1cn(Cc2c(F)cccc2F)nn1 1.3%
N#Cc1cc2nc(O)c(O)nc2cc1[N+](=O)[O-] 0.9%
CC1C(=O)N(C)C(=O)c2nc[nH]c21 (centres undefined) 0.5%
O=c1[nH]c(=O)n([C@H]2C[C@H](O)[C@@H](CO)O2)cc1Br 2.6%
CCCCCC(O)CCCC(=O)O (centres undefined) 1.1%
CC(C)NC[C@H](O)c1ccc(O)c(O)c1 1.4%
CN[C@H](CC(C)C)C(=O)N[C@H]1C(=O)N[C@@H](CC(N)=O)C(=O)N[C@H]2C(=O)N[C@H]3C(=O)N[C@H](C(=O)N[C@H](C(=O)O)c4cc(O)cc(O)c4-c4cc3ccc4O)[C@H](O)c3ccc(c(Cl)c3)Oc3cc2cc(c3O[C@@H]2O[C@H](CO)[C@@H](O)[C@H](O)[C@H]2O[C@H]2C[C@](C)(N)[C@H](O)[C@H](C)O2)Oc2ccc(cc2Cl)[C@H]1O 3.1%
CC/C(=C(\c1ccccc1)c1ccc(OCCN(C)C)cc1)c1ccccc1 2.2%
OC[C@H]1O[C@@H](n2cnc3c(NC4CCCCC4)ncnc32)[C@H](O)[C@@H]1O 4.8%
N#C/C(=C\c1ccc(O)c(O)c1)C(=O)c1ccc(O)c(O)c1 17.4%
Oc1ccc2ccccc2c1SSc1c(O)ccc2ccccc12 34.9%
CC(CN(C)C)CN1c2ccccc2CCc2ccccc21 (centres undefined) 2%
CC(=O)N[C@@H](Cc1c[nH]c2ccccc12)C(=O)OCc1cc(C(F)(F)F)cc(C(F)(F)F)c1 2%
CN(C)CCC(c1ccc(Cl)cc1)c1ccccn1 (centres undefined) 2.8%
C[C@H](CS)C(=O)N1CCC[C@H]1C(=O)O 0.1%
OCc1cc(C(O)CNCCCCCCOCCCCc2ccccc2)ccc1O (centres undefined) 12.5%
O=c1cc(-c2ccc(O)cc2)oc2cc(O)cc(O)c12 15.3%
O=C(/C=C/c1ccc(O)cc1)c1ccc(O)cc1O 20.8%
O=C(Nc1nc2ccccc2n1CCN1CCOCC1)c1cccc([N+](=O)[O-])c1 0.4%
CCn1ccnc1CC1COc2ccccc2O1 (centres undefined) 0.9%
CCOC(=O)c1cnc2c(cnn2CC)c1NN=C(C)C 0.7%
CCCCCCCCCC[Si](C)(C)CCC(=O)NC(Cc1ccc(C)cc1)c1ccccc1 (centres undefined) 0.6%
C#CC(N)CCC(=O)O (centres undefined) 5.9%
CC(C)(C)c1onc(OCP(=O)(O)O)c1CC(N)C(=O)O (centres undefined) 4.7%
CC(C)(Oc1ccc(C2CC2(Cl)Cl)cc1)C(=O)O (centres undefined) 2.5%
Nc1ccc2c3c(cccc13)C(=O)NC2=O 7.4%
C[C@H](NC(=O)/C(C#N)=C/c1ccc(O)c(O)c1)c1ccccc1 24.4%
Cc1cccc(-c2[nH]c(C(C)(C)C)nc2-c2ccc3nccnc3c2)n1 6%
CCc1cccc2c3c([nH]c12)C(CC)(CC(=O)O)OCC3 (centres undefined) 9.9%
CC(C)Cc1ccc(C(C)C(=O)O)cc1 (centres undefined) 5.8%
Nc1nc(OCc2ccccc2)c2[nH]cnc2n1 2%
NCC(O)c1ccc(O)c(O)c1 (centres undefined) 7.1%
O=c1[nH]c2cc(C(F)(F)F)ccc2n1-c1cc(C(F)(F)F)ccc1O 1.4%
O=C(O)c1ccccc1Nc1ccccc1 42.7%
CNCCCN1c2ccccc2CCc2ccccc21 5.2%
CCCCS(=N)(=O)CC[C@H](N)C(=O)O (some centres undefined) 2.8%
COc1ccccc1N1CCN(CC(O)COc2cccc3ccccc23)CC1 (centres undefined) 8.9%
CC(C)c1ccc2c(c1)c(SC(C)(C)C)c(CC(C)(C)C(=O)O)n2Cc1ccc(Cl)cc1 8.9%
COc1cc(CC(=O)O)ccc1O 11%
CC(=O)[C@H]1CC[C+]2C3CC=C4C[C@@H](OS(=O)(=O)[O-])CC[C@]4(C)C3CC[C@@]21C (some centres undefined) 1.8%
CC(Cc1ccc(O)c(O)c1)C(C)Cc1ccc(O)c(O)c1 (centres undefined) 45.8%
CCNC(=O)[C@H]1O[C@@H](n2cnc3c(N)nc(NCCc4ccc(CCC(=O)O)cc4)nc32)C(O)[C@H]1O (some centres undefined) 1.5%
O=C(O)c1cc(=O)c2ccccc2[nH]1 5.6%
